A549 tox: counter-screen for Nrf2 inhibitors: cytotoxicity in A549 cells | A549 ARE-Fluc cells, CellTiter-Fluor viability, 18-24 h | Potency, µM (top dose mostly 46 µM), usual class: inhibitors | 0.16% of 390,000 active | AID 504648
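Cytotoxicity counterscreen: CellTiter-Fluor fluorescence was measured in A549 ARE_Fluc cells after 18-24 h of compound exposure in a concentration series. The subsequent BugLite luminescent read reports ARE-luciferase activity.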
IDH1 R132H inh: human IDH1 R132H inhibition; IDH1-R132H enzyme, NADPH consumption, diaphorase/resazurin fluorescence; 0.093% of 390,000 active; AID 602179; Potency, µM (doses to about 76.6 µM), hits mostly inhibitors; O75874; further: nearly all actives have a fitted effect of over 65% in size
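IDH1-R132H (0.5 ug/mL dispensed) in pH 7.5 Tris buffer was preincubated 30 min with compound, then given a substrate mix of 0.016 mM NADPH and 2 mM alpha-KG for 80 min at room temperature; remaining NADPH was read by diaphorase/resazurin fluorescence.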
12-LOX inh: blocks human arachidonate 12S-lipoxygenase. purified 12hLO, xylenol orange hydroperoxide absorbance. Potency, µM (titrated, usually from 108 µM), usual class: inhibitors. 1.1% of 580,000 active
Target sequence (P18054 whole entry, looked up): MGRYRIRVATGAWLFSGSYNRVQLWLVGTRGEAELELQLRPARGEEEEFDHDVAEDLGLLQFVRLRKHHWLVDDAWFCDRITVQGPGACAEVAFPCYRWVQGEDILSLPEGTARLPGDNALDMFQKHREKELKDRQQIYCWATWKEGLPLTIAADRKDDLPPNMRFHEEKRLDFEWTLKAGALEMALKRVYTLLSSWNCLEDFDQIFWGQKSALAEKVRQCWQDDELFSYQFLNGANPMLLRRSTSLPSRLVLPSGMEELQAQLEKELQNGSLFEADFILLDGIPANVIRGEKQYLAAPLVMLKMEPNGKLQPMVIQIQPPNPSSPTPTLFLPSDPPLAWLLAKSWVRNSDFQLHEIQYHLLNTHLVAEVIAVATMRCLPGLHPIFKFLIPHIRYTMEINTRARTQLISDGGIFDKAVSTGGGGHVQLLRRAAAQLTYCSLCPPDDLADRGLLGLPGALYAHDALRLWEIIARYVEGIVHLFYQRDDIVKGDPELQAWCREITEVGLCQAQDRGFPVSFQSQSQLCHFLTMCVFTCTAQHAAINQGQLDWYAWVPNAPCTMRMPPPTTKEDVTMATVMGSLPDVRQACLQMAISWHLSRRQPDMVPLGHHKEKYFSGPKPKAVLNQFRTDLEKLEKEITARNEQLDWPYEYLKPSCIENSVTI
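Hydroperoxide product was detected by ferrous iron/xylenol orange as the 573 to 405 nm absorbance ratio. Arachidonic acid at 40 uM (final) was turned over for 30 min at room temperature by 150 nM human 12hLO, pH 7.0 Hepes buffer, after 15 min compound preincubation.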
LDHA inh: LDHA (human) enzyme inhibition; P00338; 0.15% of 480,000 active; activity change, % (values are at about 110 or 230 µM); purified LDHA, NADH/diaphorase-resazurin fluorescence; hits give low values; in the data active means activity change below about -30%; inconclusive means mostly about -25% to -30%
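Human LDH5 at 2 nM final in Tris HCl pH 7.4 with 0.06 mM NADH and 0.2 mM pyruvate, reacted 5 minutes at room temperature. Remaining NADH coupled via diaphorase/resazurin; resorufin fluorescence read at 0 and 20 minutes, normalized to enzyme-free and DMSO wells.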
Nrf2 activator: Nrf2 pathway activation; Potency, µM (top dose mostly 46.1 µM), actives largely listed as activators; 0.31% of 410,000 active; AREc32 ARE-luciferase reporter (MCF7-derived line), luminescence, 24 h; AID 624171; further: nearly all actives have a fitted effect of over 65% in size
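Nrf2 activation is followed as ARE-luciferase induction in the AREc32 line after one day of compound treatment; luminescence is read with Steady-Glo.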
Nrf2 block: blocks Nrf2 signaling; A549 ARE-Fluc reporter, luciferase luminescence, 18-24 h; Potency, µM (doses to about 46 µM), most hits filed as inhibitors; 2.1% of 360,000 active; further: nearly all actives have a fitted effect of over 60% in size
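Quantitative HTS in A549 cells stably bearing an antioxidant response element-firefly luciferase construct. Inhibition of Nrf2-driven transcription was scored by luminescence after 18-24 h of compound exposure at 37 °C.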
Each line names hits and unclear results; the compound was inactive in the other large screens. Only some compounds are listed: those with a hit (about 2.7% of all), similar ones and a draw of the others. Unless noted, the call rests on the fitted dose curve; in most records, active means well fitted curve in the direction sought with a large enough effect; inconclusive means small, poorly fitted or top-dose-only effect, or another doubt; inactive means no such curve, though single readings can be large; an effect the other way counts as inactive or inconclusive.

CC(=O)c1ccc(NC(=O)NC(=O)c2ccc(Cl)cc2)cc1	none (no result: A549 tox, IDH1 R132H inh, Nrf2 activator, Nrf2 block)
Cc1ccc2nc(-c3cc(NC(=O)C(C)C)ccc3Cl)oc2c1	none (no result: A549 tox, IDH1 R132H inh, Nrf2 activator, Nrf2 block)
Cc1cccc(S(=O)(=O)Nc2cccc3c2C(=O)c2ccccc2-3)c1	Nrf2 block 18.4µM
COc1cccc(C2C(C(=O)c3cccs3)=C(O)C(=O)N2c2cc(C)on2)c1 (centres undefined)	12-LOX inh inconclusive
CC(C)NC(=O)C1CCN(C(=O)c2cc3sccc3n2Cc2ccc(F)cc2)CC1	A549 tox inconclusive, Nrf2 block 15µM (no result: 12-LOX inh)
CC(/C=C/N(C)C)=C\C=[N+](C)C	12-LOX inh inconclusive (no result: A549 tox, IDH1 R132H inh, Nrf2 activator, Nrf2 block)
Cc1c(CC(=O)N2CCN(C(=O)C3COc4ccccc4O3)CC2)c(=O)oc2cc(O)c(Cl)cc12 (centres undefined)	Nrf2 block 23µM
CC(C)(C)c1ccc(OCc2nc3ccccc3n2CCOc2ccccc2)cc1	none
CC(C)(C)NC(=S)NC(=O)C12CCC3CC(CC(C3)C1)C2	12-LOX inh 32µM
Cn1c(=O)n(Cc2ccccc2)c(=O)c2c1nc1n2CCCN1CCc1ccccc1	Nrf2 block 29µM
O=C(NCC1(c2ccccc2)CCCC1)C(=O)NCC1(c2ccccc2)CCCC1	none
COc1ccccc1/C(C)=N/Nc1ccc(Cl)c(C(=O)O)c1	12-LOX inh inconclusive (no result: A549 tox, IDH1 R132H inh, Nrf2 activator, Nrf2 block)
Cc1ccc(C2CC(=O)Nc3cc4c(cc32)OCCO4)cc1Br (centres undefined)	Nrf2 block 18µM
CC(=O)Nc1ccc(NC(=S)NC(=O)c2ccc(Cl)cc2)cc1	12-LOX inh 5.62µM (no result: A549 tox, IDH1 R132H inh, Nrf2 activator, Nrf2 block)
Cc1cccc(Nc2nc(-c3cc4ccccc4oc3=O)cs2)c1	12-LOX inh 40µM (no result: A549 tox, IDH1 R132H inh, Nrf2 activator, Nrf2 block)
CCOC(=O)C(NC(=O)c1cc(F)c(F)cc1Cl)C(=O)OCC	12-LOX inh inconclusive (no result: A549 tox, IDH1 R132H inh, Nrf2 activator, Nrf2 block)
Fc1ccc(N/N=C/c2cccc(Br)c2)c(F)c1	12-LOX inh 16µM (no result: A549 tox, IDH1 R132H inh, Nrf2 activator, Nrf2 block)
Cc1ccc(S(=O)(=O)n2nc(OC(=O)c3ccccc3F)cc2N)cc1	none
CC(C)Cn1c(SCC(=O)NCc2ccccc2Cl)nc2ncccc2c1=O	12-LOX inh inconclusive (no result: A549 tox, IDH1 R132H inh, Nrf2 activator, Nrf2 block)
Cc1ccc(Nc2nc(-c3cc4ccccc4oc3=O)cs2)cc1C	none (no result: A549 tox, IDH1 R132H inh, Nrf2 activator, Nrf2 block)
CC(C)c1cccc(OCCN2CCCC2)c1	12-LOX inh 0.63µM
CCn1c2c(c(=O)n1Cc1ccccc1)CCN(C(=O)COc1ccccc1)C2	none (no result: A549 tox, IDH1 R132H inh, LDHA inh, Nrf2 activator, Nrf2 block)
COc1ccc(-n2nc(C3CCCN(C(=O)C4CC4)C3)[nH]c2=O)cc1 (centres undefined)	12-LOX inh 18µM (no result: A549 tox, IDH1 R132H inh, LDHA inh, Nrf2 activator, Nrf2 block)
S=C(NCCCCN(Cc1ccc(Cl)cc1)c1ccc(Br)cn1)NCCCc1cnc[nH]1	12-LOX inh 35µM, Nrf2 block inconclusive (no result: IDH1 R132H inh)
c1ccc(C2(c3ccccc3)CCCN(Cc3cscn3)C2)cc1	12-LOX inh 45µM (no result: A549 tox, IDH1 R132H inh, LDHA inh, Nrf2 activator, Nrf2 block)
Fc1ccc(N/N=C/c2cccc(Cl)c2)c(F)c1	12-LOX inh inconclusive (no result: A549 tox, IDH1 R132H inh, Nrf2 activator, Nrf2 block)
CCCCc1c(C)nn(-c2nc(C)c(C(=O)Nc3ccc(OC)cc3)s2)c1C	none (no result: A549 tox, IDH1 R132H inh, Nrf2 activator, Nrf2 block)
CCOC(=O)c1ccc(N2C(=O)c3n[nH]c(-c4ccco4)c3C2c2ccc(O)c(OCC)c2)cc1 (centres undefined)	Nrf2 block inconclusive
O=C(c1ccc(F)cc1)N1CCC(c2nn(-c3ccc(Cl)cc3)c(=O)[nH]2)CC1	12-LOX inh 35µM (no result: A549 tox, IDH1 R132H inh, LDHA inh, Nrf2 activator, Nrf2 block)
COc1ccc(N2CCN(C(=O)COC(=O)c3cccc(S(=O)(=O)Nc4cccc(C)c4)c3)CC2)cc1	Nrf2 block 25.9µM
COc1ccc(-c2cc(C(F)(F)F)n3nc(C(=O)NCC45CC6CC(CC(C6)C4)C5)cc3n2)cc1	Nrf2 block 15µM
COc1cccc2cc(C(=O)N3CC(C)OC(C)C3)c(=O)oc12 (centres undefined)	none
CC(/C=N/NC(=O)Cc1cccs1)=C\c1ccco1	12-LOX inh inconclusive, Nrf2 activator 14.1µM
CSc1cccc(NC(=O)c2ccc(CN3CCc4ccccc4C3)cc2)c1	Nrf2 block inconclusive

High-throughput results as filed in PubChem BioAssay.
